The text below walks through data of a collection of fitness landscapes (doi:10.1126/science.1257360).

B1: PhoQ; a variant is named by its letters at X, in order, P23837 (parent)
chain: MKKLLRLFFPLSLRVRFLLATAAVVLVLSLAYGMVALIGYSVSFDKTTFRLLRGESNLFYTLAKWENNKLHVELPENIDKQSPTMTLIYDENGQLLWAQRDVPWLMKMIQPDWLKSNGFHEIEADVNDTSLLLSGDHSIQQQLQEVREDDDDAEMTHSVAVNVYPATSRMPKLTIVVVDTIPVELKSSYMVWSWFIYVLSANLLLVIPLLWVAAWWSLRPIEALAKEVRELEEHNRELLNPATTRELTSLVRNLNRLLKSERERYDKYRTTLTDLTHSLKTPLXXLQXXLRSLRSEKMSVSDAEPVMLEQISRISQQIGYYLHRASMRGGTLLSRELHPVAPLLDNLTSALNKVYQRKGVNISLDISPEISFVGEQNDFVEVMGNVLDNACKYCLEFVEISARQTDEHLYIVVEDDGPGIPLSKREVIFDRGQRVDTLRPGQGVGLAVAREITEQYEGKIVAGESMLGGARMEVIFGRQHSAPKDE

The full ranking holds about 140,000 sequences; the median of “enrichment ratio after two sorts for PhoP signalling” is about 0, and the highest 2% start at about 11. For the sample, the highest values were picked, then their nearest neighbours and some sequences at random.

The variants in this experiment derive from B1. The experiment can be described thus: enrichment ratio after two sorts for PhoP signalling (ratio (wild type AVST 3.29)); higher = more functional. As to conditions: with PhoP (E. coli).
For the variant ILLC, the enrichment ratio was at most 0.25.

For the variant TKRF, the enrichment ratio was at most 0.25.

Consider EMVN, for which the enrichment ratio is at most 0.25.

With VCYH, the enrichment ratio was at most 0.25.

HYMK: the enrichment ratio is at most 0.25.

With KEFY, the enrichment ratio is at most 0.25.

On to LSFV, for which the enrichment ratio worked out at 5.15.

As for SLYE, the enrichment ratio is at most 0.25.

Turning to NVML, the enrichment ratio is at most 0.25.

Regarding FVML, the enrichment ratio worked out at 13.2.

Regarding TVML, the enrichment ratio came to 1.47.

For the variant EIFI, the enrichment ratio was at most 0.25.

For NLQN, the enrichment ratio was at most 0.25.

In the case of IMRF, the enrichment ratio is at most 0.25.

As for VECR, the enrichment ratio is at most 0.25.

With CDCR, the enrichment ratio was at most 0.25.

For TCKR, the enrichment ratio is at most 0.25.

Take TEKR: the enrichment ratio was at most 0.25.

With TCCR, the enrichment ratio amounted to 13.1.

As to TECR, the enrichment ratio was 16.3.

With QFGW, the enrichment ratio is at most 0.25.

Regarding KPGY, the enrichment ratio was at most 0.25.

In the case of KAWY, the enrichment ratio is at most 0.25.

Regarding VNCT, the enrichment ratio stood at 1.24.

Take MEFD: the enrichment ratio was at most 0.25.

For AQCH, the enrichment ratio is 32.7.

Regarding WICH, the enrichment ratio was at most 0.25.

As for AQTH, the enrichment ratio was at most 0.25.

In the case of NQCH, the enrichment ratio is at most 0.25.

As for AGCH, the enrichment ratio was 11.6.

As for AICH, the enrichment ratio was 15.1.

RGCH: the enrichment ratio was at most 0.25.

In the case of TGCH, the enrichment ratio came out at 10.6.

With AHCH, the enrichment ratio is 2.08.

Take MICD: the enrichment ratio was at most 0.25.

On to EHIV, for which the enrichment ratio is at most 0.25.

Turning to FHVI, the enrichment ratio is at most 0.25.

GTWL: the enrichment ratio was at most 0.25.

Regarding IFFD, the enrichment ratio was at most 0.25.

On to KVLP, for which the enrichment ratio was at most 0.25.

Take LFKL: the enrichment ratio was at most 0.25.

Turning to SPLI, the enrichment ratio is at most 0.25.

STLI: the enrichment ratio stood at 12.4.

As to SILI, the enrichment ratio worked out at 4.12.

ATLT: the enrichment ratio was determined as 10.2.

In the case of SQLI, the enrichment ratio was determined as 11.8.

Regarding FTLI, the enrichment ratio is 10.3.

As for QPLI, the enrichment ratio is at most 0.25.

On to ATLI, for which the enrichment ratio turned out to be 15.7.

As to DPLI, the enrichment ratio was at most 0.25.

With KYLI, the enrichment ratio was at most 0.25.

As to YTLI, the enrichment ratio was determined as 12.8.

As for ATLS, the enrichment ratio stood at 10.6.

Consider SDYI, for which the enrichment ratio was at most 0.25.

CPPL: the enrichment ratio was at most 0.25.

In the case of LICH, the enrichment ratio is at most 0.25.

Take GFMC: the enrichment ratio is at most 0.25.

With RVDS, the enrichment ratio was at most 0.25.

As to INFA, the enrichment ratio is at most 0.25.

With TVQC, the enrichment ratio was determined as 4.14.

FEAI: the enrichment ratio is at most 0.25.

Take LSQY: the enrichment ratio is at most 0.25.

In the case of ITLI, the enrichment ratio was determined as 8.76.

In the case of SALI, the enrichment ratio was 12.2.

Take IILI: the enrichment ratio is at most 0.25.

Regarding NALI, the enrichment ratio was 4.49.

With GALS, the enrichment ratio turned out to be 5.05.

For GYLI, the enrichment ratio was 0.357.

For YALI, the enrichment ratio came out at 13.3.

As to GALI, the enrichment ratio was 14.1.

In the case of KALI, the enrichment ratio is at most 0.25.

Turning to GALA, the enrichment ratio was 2.12.

As for GTLI, the enrichment ratio turned out to be 15.8.

As for KQLI, the enrichment ratio was at most 0.25.

On to ERQV, for which the enrichment ratio is at most 0.25.

Consider LRKP, for which the enrichment ratio is at most 0.25.

Take KPPH: the enrichment ratio was at most 0.25.

As to TPRP, the enrichment ratio is at most 0.25.

Consider FDPD, for which the enrichment ratio was at most 0.25.

For the variant PKVE, the enrichment ratio was at most 0.25.

Regarding RSAQ, the enrichment ratio is at most 0.25.

As to TTLI, the enrichment ratio is 12.4.

Consider LTLI, for which the enrichment ratio was found to be 0.384.

For the variant HALI, the enrichment ratio worked out at 12.2.

As for HALA, the enrichment ratio is at most 0.25.

For HFLI, the enrichment ratio was at most 0.25.

For the variant CTLI, the enrichment ratio was at most 0.25.

As to LMQH, the enrichment ratio was at most 0.25.

With KFYQ, the enrichment ratio was at most 0.25.

Regarding CSGS, the enrichment ratio was at most 0.25.

Consider WWST, for which the enrichment ratio was at most 0.25.

For the variant FRNI, the enrichment ratio is at most 0.25.

In the case of FVQK, the enrichment ratio was at most 0.25.

Regarding SPQQ, the enrichment ratio was at most 0.25.

With TVQK, the enrichment ratio worked out at 15.5.

In the case of PVQQ, the enrichment ratio is at most 0.25.

For the variant TVQV, the enrichment ratio was determined as 12.7.

Take TVQQ: the enrichment ratio came to 12.6.

Take SPQV: the enrichment ratio is at most 0.25.

As for TVQN, the enrichment ratio is 12.1.

As to PVQV, the enrichment ratio was at most 0.25.

On to TVEN, for which the enrichment ratio was at most 0.25.

With NVQK, the enrichment ratio is at most 0.25.

On to SPQN, for which the enrichment ratio was at most 0.25.

Consider DRLY, for which the enrichment ratio was at most 0.25.

On to RFEM, for which the enrichment ratio was at most 0.25.

On to RQMN, for which the enrichment ratio is at most 0.25.

On to HNHV, for which the enrichment ratio is at most 0.25.

For THPW, the enrichment ratio was at most 0.25.

Turning to LWEP, the enrichment ratio was at most 0.25.

For the variant VYIW, the enrichment ratio was at most 0.25.

With GCNG, the enrichment ratio is at most 0.25.

With ANGD, the enrichment ratio was at most 0.25.

Take ANGM: the enrichment ratio came to 21.9.

Take ANDS: the enrichment ratio is at most 0.25.

Take ARVM: the enrichment ratio stood at 14.7.

As to ANGR, the enrichment ratio was at most 0.25.

Regarding ANDM, the enrichment ratio was at most 0.25.

Take ANVM: the enrichment ratio was 14.9.

As for ARVA, the enrichment ratio was at most 0.25.

ANGH: the enrichment ratio is 11.6.

For ARGM, the enrichment ratio was at most 0.25.

Regarding AHGH, the enrichment ratio is at most 0.25.

As to ANGP, the enrichment ratio is at most 0.25.

As to SWFD, the enrichment ratio is at most 0.25.

As for HSAA, the enrichment ratio was at most 0.25.

For the variant FPVD, the enrichment ratio is at most 0.25.

VQYV: the enrichment ratio was at most 0.25.

For the variant DVLV, the enrichment ratio is at most 0.25.

With PCEH, the enrichment ratio was at most 0.25.

Take WFYE: the enrichment ratio is at most 0.25.

With LTRP, the enrichment ratio was at most 0.25.

Turning to YRLF, the enrichment ratio is at most 0.25.

Consider ANPM, for which the enrichment ratio is at most 0.25.

Consider ANCK, for which the enrichment ratio was found to be 6.46.

On to ANNM, for which the enrichment ratio stood at 12.9.

Regarding RPWW, the enrichment ratio is at most 0.25.

Turning to HFCW, the enrichment ratio is at most 0.25.

As to QNGD, the enrichment ratio was at most 0.25.

On to QNYM, for which the enrichment ratio was at most 0.25.

In the case of QNGM, the enrichment ratio was determined as 16.

For the variant QRGV, the enrichment ratio is at most 0.25.

Take QNGV: the enrichment ratio was 22.1.

Take QNHV: the enrichment ratio is at most 0.25.

Consider EKNQ, for which the enrichment ratio was at most 0.25.

Turning to NNYE, the enrichment ratio is at most 0.25.

With HMKK, the enrichment ratio is at most 0.25.

As to DNAG, the enrichment ratio is at most 0.25.

On to FMVV, for which the enrichment ratio was at most 0.25.

Turning to MREV, the enrichment ratio is at most 0.25.

On to HMSI, for which the enrichment ratio was at most 0.25.

On to QCTL, for which the enrichment ratio is at most 0.25.

On to SHCQ, for which the enrichment ratio was determined as 21.1.

For SHCI, the enrichment ratio turned out to be 6.63.
